# Reference: PubChem BioAssay (EPA / NIEHS)
# The source holds several records for some structures; these can differ, active in one and inactive in another. The source made the active and inactive calls. How the source made its calls: active means hit-call score of the fitted dose curve at least 0.9, where 1 is the maximum; inactive means score below 0.9.
# Read-out: Interleukin-8 (IL8), CXCL8 (gene 3576)
# Assay: BSK_KF3CT_IL8: BioMAP Diversity Plus: KF3CT Assay for Interleukin-8 (IL8) Biomarker Activity (AID 2284254)
# Details: primary human keratinocytes with fibroblasts
# Method: BSK_KF3CT is a cell-based, multiplexed-readout assay that uses keratinocytes and foreskin fibroblasts, a human skin primary cell co-culture, with measurements taken at 24 hours after chemical dosing in a 96-well plate.BSK_KF3CT_IL8 is an assay component measured in the BSK_KF3CT assay. It measures IL-8 antibody related to regulation of gene expression using ELISA technology.Data from the assay component BSK_KF3CT_IL8 was analyzed at the endpoint, BSK_KF3CT_IL8, in the positive analysis fitting direction relative to DMSO as the negative control and baseline of activity. Using a type of binding reporter, gain or loss-of-signal activity can be used to understand protein changes. To generalize the intended target to other relatable targets, this assay endpoint is annotated to the 'cytokine' intended target family, where the subfamily is 'interleukins'.
# The levels of cell surface (or secreted, indicated by the prefix "s") biomarker endpoints were measured by ELISA. Overt cytotoxicity to cells in confluent adherent cultures (all systems other than the BT system) was assessed by measuring total protein levels using sulforhodamine B (SRB) staining in parallel cultures at the time of biomarker measurements, indicated as SRB endpoints. For proliferation assays for adherent cell types, individual cell types are cultured at sub-confluence and relative cell numbers quantified by SRB staining at time points optimized for each system (48 h: 3C and CASM3C systems; 72 h: BT and HDF3CGF systems; 96 h: SAg system). SRB was performed by staining cells with 0.1% SRB after fixation with 10% TCA and reading wells at 560 nm.Viability and proliferation of PBMC (T cells) was quantified by Alamar Blue reduction for the SAg and BT systems. For PBMC viability (referred to as PBMC Cytotoxicity within the assay endpoint names), cells were plated (75,000/well in a 96-well plate) and then chemical samples added for 1 h before addition of activators, SEB and TSST-1 (20 ng/mL final concentration each). Cells were incubated for 90 h. Then, Alamar Blue (20 uL/well) (Invitrogen, Cat DAL1100) was added for 6 h, and the plates were read with a fluorescence microplate reader at 546/580 nm (excitation/emission). For PBMC proliferation, cells were plated and activated as above but incubated for only 16 h prior to addition of Alamar Blue. Plates were read after 6 h.
SMILES,outcome,AC50
O=S(=O)(O)C(F)(F)C(F)(F)OC(F)(F)C(F)(F)F,inactive,
CCCO[Si](OCCC)(OCCC)OCCC,inactive,
CC(=O)c1ccc(C)cc1,inactive,
C=C(F)C(=O)OC(C(F)(F)F)C(F)(F)F,inactive,
OCC(F)(OC(F)(F)C(F)(OC(F)(F)C(F)(F)C(F)(F)F)C(F)(F)F)C(F)(F)F (stereo not given),inactive,4.96 µM (active)
CC(C)CCCC(C)(C)O,inactive,
CC(C)(CO)CO,inactive,
C=C(C)C(=O)OCCC(F)(F)C(F)(F)C(F)(F)C(F)(F)C(F)(F)C(F)(F)C(F)(F)C(F)(F)F,inactive,
O=C(O)C(F)(F)OC(F)(F)C(F)(F)OC(F)(F)C(F)(F)C(F)(F)C(F)(F)F,inactive,42.7 µM (active)
O=C(O)C(F)(F)C(F)(F)C(F)(F)C(F)(F)C(F)(F)C(F)(F)C(F)(F)C(F)F,inactive,
CCn1cc(C(=O)O)c(=O)c2ccc(C)nc21,inactive,
c1ccc(OCCOc2ccccc2)cc1,inactive,
CCCCN(CCO)CCO,inactive,
